# Laboratory results: PubChem BioAssay AID434962 (The Scripps Research Institute Molecular Screening Center, 2010)
# The campaign covered roughly 320,000 compounds. About 1,300 (0.41%) were called active.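 The calls were made as follows: active = percent inhibition above the average of all tested compounds plus 3 SD, set per screening campaign (cut at about 16% in these data); inactive = the rest.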 The list comes from a sample in which actives are over-represented; it also holds similar structures and randomly drawn compounds.
# Target: Insulin-degrading enzyme (Homo sapiens) (UniProt P14735)
# Assay: human IDE inhibitors in live cells, primary screen, fluorescence polarization, HEK cells, FAbetaB substrate (AID 434962);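 also: IDE supplied by intact live HEK cells; FP after avidin binding of uncleaved biotin substrate so inhibition keeps polarization high; 0% = DMSO wells and 100% = 60 µM reference IDE inhibitor Ii1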
# Details: FAbetaB cleavage, at 5.59 µM, stronger effect = higher value
# Insulin-degrading enzyme (Homo sapiens), sequence (P14735 whole entry, looked up): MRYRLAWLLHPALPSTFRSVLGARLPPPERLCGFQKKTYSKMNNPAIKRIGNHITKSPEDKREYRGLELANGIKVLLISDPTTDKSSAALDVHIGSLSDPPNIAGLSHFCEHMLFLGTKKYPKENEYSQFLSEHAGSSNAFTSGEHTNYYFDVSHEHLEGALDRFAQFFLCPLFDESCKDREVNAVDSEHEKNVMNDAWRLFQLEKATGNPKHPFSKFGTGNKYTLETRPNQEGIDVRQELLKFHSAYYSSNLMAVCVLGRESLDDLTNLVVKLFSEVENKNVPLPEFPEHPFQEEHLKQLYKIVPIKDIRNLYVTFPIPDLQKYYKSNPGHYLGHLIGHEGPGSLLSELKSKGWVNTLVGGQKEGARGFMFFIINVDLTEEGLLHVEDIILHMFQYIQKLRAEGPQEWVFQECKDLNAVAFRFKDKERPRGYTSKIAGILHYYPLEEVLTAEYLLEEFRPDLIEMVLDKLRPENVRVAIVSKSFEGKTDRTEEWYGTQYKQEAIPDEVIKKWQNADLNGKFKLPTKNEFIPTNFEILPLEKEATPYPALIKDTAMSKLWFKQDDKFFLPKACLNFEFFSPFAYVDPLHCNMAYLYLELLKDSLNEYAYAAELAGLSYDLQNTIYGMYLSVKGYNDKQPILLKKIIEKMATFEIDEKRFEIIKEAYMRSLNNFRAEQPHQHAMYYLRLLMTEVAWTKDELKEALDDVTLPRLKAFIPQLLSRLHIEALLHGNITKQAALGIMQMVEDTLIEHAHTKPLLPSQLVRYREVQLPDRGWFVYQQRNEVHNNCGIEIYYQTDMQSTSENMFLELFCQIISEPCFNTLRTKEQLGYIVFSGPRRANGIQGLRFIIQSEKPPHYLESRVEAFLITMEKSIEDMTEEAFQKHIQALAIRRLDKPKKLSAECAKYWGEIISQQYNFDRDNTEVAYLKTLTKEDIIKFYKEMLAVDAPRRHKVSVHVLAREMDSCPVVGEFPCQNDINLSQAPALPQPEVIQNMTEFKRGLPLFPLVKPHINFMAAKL
row,Structure (SMILES),inhibition
1,Cc1ccc(C)c(NS(=O)(=O)c2ccc(OCC(=O)NCc3cccnc3)cc2)c1,4.06% (inactive)
2,CCN(C(=O)CSc1nnnn1-c1ccc(OC)cc1)C1CCS(=O)(=O)C1 (stereo not given),-3.64% (inactive)
3,CC(=O)N(C1=C(Cl)C(=O)c2ccccc2C1=O)c1ccc(C(=O)O)cc1,98.9% (active)
4,CCc1nc(SCC(=O)NNC(=O)c2ccc(C)cc2)c2ccccc2n1,0.32% (inactive)
5,COc1cccc(CNC(=O)COc2cc(O)c3c(c2)OC(C)(C)CC3=O)c1,0.91% (inactive)
6,O=C1Nc2ccccc2/C1=C/c1ccnc2ccccc12,6.65% (inactive)
7,COc1ccccc1C(=O)OCC(=O)Nc1cccc(S(=O)(=O)NC2=NCCCCC2)c1,0.13% (inactive)
8,Cc1c(C)c2ccc(OCC(=O)N3CCC(C(=O)O)CC3)c(C)c2oc1=O,9.3% (inactive)
9,CCn1c(C)c(C)c2cc(C(=O)N3CCN(c4cccc(C)c4C)CC3)ccc21,-0.11% (inactive)
10,COc1c(Br)cc2c(C)c(C(=O)N3CCOCC3)oc2c1Br,3.66% (inactive)
11,COc1ccc(N2C(=O)/C(=C\c3ccco3)N=C2SCC(N)=O)cc1Cl,6.2% (inactive)
12,Cc1ccc(NC(=O)C2CCN(S(=O)(=O)c3ccc4c(c3)NC(=O)CO4)CC2)cc1C,-0.04% (inactive)
13,COc1ccc(/C=C2\SC(=S)N(CCCC(=O)NC3CCCC3)C2=O)cc1OC,-2.87% (inactive)
14,CCC(C)N(C(=O)COC(=O)c1nc(Cl)ccc1Cl)C1CCS(=O)(=O)C1 (stereo not given),1.33% (inactive)
15,COc1ccc(/C=C2\CCCC3C2=NN(C(=O)c2scnc2C)C3c2ccc(OC)cc2)cc1 (stereo not given),-0.54% (inactive)
16,Cc1ccc2c(c1)c1ncn(CCC3=CCCCC3)c(=O)c1n2C,4.46% (inactive)
17,O=C(C1=C[C@H](c2coc3ccccc3c2=O)C[C@H](OCc2ccc(CO)cc2)O1)N1CCN(Cc2ccccc2)CC1,18.4% (active)
18,CC(NC(=O)C(C)(C)C)C(c1cccs1)N1CCN(Cc2ccccc2)CC1 (stereo not given),-2.35% (inactive)
19,N#CCc1ccc(OC(=O)c2cccnc2)cc1,-4.29% (inactive)
20,Cc1cccc(CSc2ccc(-c3cccs3)nn2)c1,4.68% (inactive)
21,CCOc1cc(/C=C2/C(=N)N3OC(C)=CC3=NC2=O)ccc1OC,0.06% (inactive)
22,CCc1nn(CCCC(=O)Nc2ccc(C)c(C)c2)c(=O)c2cc3occc3n12,1.46% (inactive)

row,Structure (SMILES),inhibition
1,O=C(CN1C(=O)NC2(CCCCC2)C1=O)NCCc1c[nH]c2ccccc12,1.64% (inactive)
2,COc1ccc(N(C(=O)c2cccnc2)S(=O)(=O)c2ccc(OC)c(OC)c2)cc1,-4.14% (inactive)
3,CC(=O)Nc1ccc(S(=O)(=O)N2CCN(CCCOc3cc(C)ccc3C)CC2)cc1,-1.56% (inactive)
4,COC(=O)c1ccc(/C=C/c2c(-c3ccc(OC)cc3)sc3ccccc23)cc1,1.82% (inactive)
5,Cc1c(-c2cccc(Cl)c2)nc2ccccc2c1C(=O)OCC(=O)N(C)C1CCS(=O)(=O)C1 (stereo not given),18.3% (active)
6,COc1ccc(N=C(C)c2sc3ccccc3c2O)cc1,41.2% (active)
7,CCCOC(=O)Cc1c(O)c2ccccc2[nH]c1=O,1.56% (inactive)
8,CC1(C)Cc2cccc(OCC(N)=O)c2O1,-2.75% (inactive)
9,COc1cc(/C=C(\C#N)c2nc3ccccc3[nH]2)ccc1O,121% (active)
10,Cc1ccc(NC(=S)NC(=O)c2ccc(-c3ccccc3)cc2)cc1,0.29% (inactive)
11,O=C(COc1ccc(/C=N/NC(=O)c2ccc(O)cc2)cc1)Nc1ccc([N+](=O)[O-])cc1,0.35% (inactive)
12,O=C(c1cccc(Br)c1)N1CCN(C2=NS(=O)(=O)c3ccccc32)CC1,-5.26% (inactive)
13,CCc1ccc(CNC(=O)C2CC(=O)N(CCc3ccc(C)cc3)C2)cc1 (stereo not given),-4.43% (inactive)
14,COc1ccc(Br)cc1C(=O)NC(=S)Nc1cc(-c2nc3ccccc3[nH]2)ccc1C,24.5% (active)
15,Cc1cc2c(cc1S(=O)(=O)NCc1ccc(Cl)cc1)OCC(=O)N2,5.28% (inactive)
16,O=C(COC(=O)CCc1ccc(S(=O)(=O)N2CCOCC2)cc1)Nc1cccc(Cl)c1,1.15% (inactive)
17,COC(=O)Nc1ccc(S(=O)(=O)Nc2cc(OC)nc(OC)n2)cc1,0.87% (inactive)
18,Cc1ccc(CSCC(=O)N(C)CC(=O)Nc2cccc(F)c2)cc1,5.39% (inactive)
19,O=C(C1CCN(S(=O)(=O)Cc2ccccc2)CC1)N1CCCc2ccccc21,0.11% (inactive)
20,CCN(CC)c1ccc2cc(C(N)=O)/c(=N\NC(=O)c3ccncc3)oc2c1,64.9% (active)
21,Oc1ccc(N=Cc2sc3ccccc3c2Cl)cc1,0.23% (inactive)
22,N#CC1=C(N)Oc2c(sc3ccccc23)C1c1ccco1 (stereo not given),37.7% (active)

row,Structure (SMILES),inhibition
1,COc1ccc2c(-c3ccccc3)cc(SCC(=O)N(C)C3CCS(=O)(=O)C3)nc2c1 (stereo not given),-3.71% (inactive)
2,O=C(O)c1cc(S(=O)(=O)NC2CCCc3ccccc32)ccc1O (stereo not given),-0.45% (inactive)
3,O=C(/C=C/c1ccc(OCc2c(F)cccc2Cl)cc1)N1CCOCC1,21.1% (active)
4,COc1cc(/C=C2/SC(=S)N(Cc3ccccc3)C2=O)cc(OC)c1O,68.4% (active)
5,FC(F)(F)c1ccc2c3n(nc2c1)CCN=C3c1ccc(Cl)cc1,1.01% (inactive)
6,CC(C)NC(=O)CSc1nnc(COc2ccccc2Cl)o1,-2.04% (inactive)
7,CC1C(=O)Nc2ccc(S(=O)(=O)N3CCN(c4ccccc4F)CC3)cc2NC1=O (stereo not given),1.3% (inactive)
8,O=C(O)c1ccc2c(c1)C(=O)N(c1ccc(/C=C/C(=O)c3ccccc3)cc1)C2=O,11.8% (inactive)
9,O=C(Nc1sc2c(c1C(=O)O)CCC2)c1ccccc1F,-2.01% (inactive)
10,COc1cccc(-n2c(Cc3cc(=O)[nH]c(=O)[nH]3)nnc2SCC(=O)Nc2ccccc2)c1,2.57% (inactive)
11,O=[N+]([O-])c1c(NCCO)cc(Sc2nc3ccccc3s2)c2nonc12,21.8% (active)
12,CC(C)COc1ccc(C(=O)NNC(=O)CCC(=O)c2cccs2)cc1,-2.82% (inactive)
13,O=C(CCN1C(=O)COc2ccccc21)NCCCN1CCN(c2ccc(F)cc2)CC1,-5.39% (inactive)
14,CCOc1cc(/C=C(\C#N)c2nc(-c3cccs3)c(NC(C)=O)s2)ccc1O,11% (inactive)
15,CN(C(=O)COC(=O)c1cc(-c2ccco2)nc2ccccc12)C1CCS(=O)(=O)C1 (stereo not given),-3.18% (inactive)
16,Cc1ccc(S(=O)(=O)N2CCN(C(=O)COC(=O)CNC(=O)c3ccc(C(C)(C)C)cc3)CC2)c(C)c1,1.73% (inactive)
17,Cc1cc(Cl)ccc1OCCCC(=O)NCc1ccncc1,22.1% (active)
18,COc1cccc(CNC(=O)Cn2c(=O)oc3cc(S(=O)(=O)N4CCCCC4)ccc32)c1,4.33% (inactive)
19,C=CCOc1ccccc1NC(=O)CN1C(=O)CNC1=O,-0.94% (inactive)
20,CCN1CCCC1CNC(=O)c1cc2cc(OC)c(OC)cc2[nH]1 (stereo not given),1.37% (inactive)
21,Cc1cc2nc3c(=O)n(Cc4ccccc4)c(=O)[nH]c3nc2cc1N,20.4% (active)
